Laboratory results reported in PubChem BioAssay.
Entries with a potency or affinity are not part of this list. Inconclusive results are not listed. Calls of active or inactive are those of the source. Unless noted, the rule behind the calls is not given here.

Tests used:
[1] = cytotoxicity in PAX8-dependent RMG-1 cells, dose response, cell-based, cherry-pick (AID 687029;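 active = signal drop whose fitted half-maximal concentration is at most twice the top valid dose, in every test run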;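 note: cells exposed to compound for 96 hours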)
[2] = cytotoxicity in IOSE-T80 ovarian epithelial cells, dose response, selectivity assay for PAX8 inhibitor project, cell-based, cherry-pick (AID 687032;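 active = fitted half-maximal concentration for viability loss no higher than twice the top valid dose, in every repeat run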;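 note: cells exposed to compound for 96 h before reading; 0% = neutral control wells and -100% = 2 µM mitoxantrone kill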)
[3] = inhibitors of CMV-promoter luciferase reporter, dose response, counter-screen for Pax8 inhibitor project, cell-based, HEK293, luminescence, dry powder (AID 743020;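 active = signal-lowering compounds whose fitted half-maximal concentration is at or below twice the top tested dose in every run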;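 note: HEK293 cells stably expressing the CMV luciferase reporter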)
[4] = non-specific cell cytotoxicity, dose response, cytotoxicity control for PAX8 inhibitor project, plate reader, dry powder samples (AID 743021)
[5] = IGROV1 ovarian cancer cell cytotoxicity, dose response, PAX8 inhibitor project, plate reader, dry powder samples (AID 743043);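 note: more negative means fewer viable cells or more cytotoxicity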
[6] = NIH:OVCAR-3 ovarian cancer cell cytotoxicity, dose response, PAX8 inhibitor project, plate reader, dry powder samples (AID 743044); conditions: max activity: at 35 µM, active compounds read low unless noted
[7] = IOSE-T80 ovarian epithelial cell cytotoxicity, dose response, cytotoxicity control for PAX8 inhibitor project, plate reader, dry powder samples (AID 743045);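 note: 0% = neutral control median and -100% = positive control median; more negative values mean more cell killing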
[8] = A2780 ovarian cancer cell cytotoxicity, dose response, cytotoxicity control, plate reader, dry powder samples (AID 743046);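 note: 0% = neutral control wells and -100% = cytotoxic reference compound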

Measured: max activity

C[C@H]1CCCCO[C@H](CN(C)Cc2ccc(Cl)c(Cl)c2)[C@@H](C)CN([C@@H](C)CO)C(=O)c2cc(NC(=O)Nc3ccccc3)ccc2O1
inactive: [1] | [2] | [3] | [4] | [5] | [6] -18.6% | [7] | [8]

C[C@@H]1CN([C@@H](C)CO)C(=O)Cc2cc(NC(=O)Nc3ccc(C(F)(F)F)cc3)ccc2O[C@H]1CN(C)C(=O)Nc1ccc(C(F)(F)F)cc1
inactive: [1] | [2] | [3] | [4] | [5] | [6] -32.2% | [7] | [8]

CCCC#Cc1ccc2c(c1)O[C@H](CN(C)Cc1ccccc1)[C@@H](C)CN([C@H](C)CO)S2(=O)=O
inactive: [1] | [2] | [3] | [4] | [5] | [6] 7.94% [at 1 µM, active compounds read low] | [7] | [8]

CCCC#Cc1ccc([C@H]2[C@H]3CN(S(=O)(=O)Cc4ccccc4)CCCCN3[C@H]2CO)cc1
inactive: [1] | [2] | [3] | [4] | [5] | [6] -34.3% | [7] | [8]

COc1cccc(S(=O)(=O)Nc2ccc3c(c2)[C@H]2C[C@H](CC(=O)NCc4ccccc4F)O[C@H](CO)[C@H]2O3)c1
inactive: [1] | [2] | [3] | [4] | [5] | [6] 44.6% [at 0.5 µM, active compounds read low] | [7] | [8]

CN1c2ccc(C3=CCCCC3)cc2[C@H]2[C@H](CCN2C(=O)NC2CCCCC2)[C@@H]1CO
inactive: [1] | [2] | [3] | [4] | [5] | [6] 17.4% [at 0.56 µM, active compounds read low] | [7] | [8]

Cc1ccc(S(=O)(=O)Nc2ccc3c(c2)C(=O)N([C@H](C)CO)C[C@@H](C)[C@H](CN(C)S(=O)(=O)c2ccc(Cl)cc2)OCCCC[C@H](C)O3)cc1
inactive: [1] | [2] | [3] | [4] | [5] | [6] -15.5% | [7] | [8]

C[C@@H]1CCCCO[C@@H](CN(C)Cc2ccc(Cl)c(Cl)c2)[C@H](C)CN([C@@H](C)CO)C(=O)c2cc(NS(=O)(=O)c3ccc(Cl)cc3)ccc2O1
inactive: [1] | [2] | [3] | [4] | [5] | [6] 10.4% [at 0.5 µM, active compounds read low] | [7] | [8]

COc1ccccc1C#Cc1ccc2c(c1)O[C@H](CN(C)Cc1cccnc1)[C@H](C)CN([C@H](C)CO)S2(=O)=O
inactive: [1] | [2] | [3] | [4] | [5] | [6] -36.9% | [7] | [8]

C[C@@H]1CCCCO[C@@H](CN(C)S(=O)(=O)c2cccs2)[C@H](C)CN([C@H](C)CO)C(=O)c2cc(NC(=O)Nc3ccc(C(F)(F)F)cc3)ccc2O1
inactive: [1] | [2] | [3] | [4] | [5] | [6] 9.36% [at 2.1 µM, active compounds read low] | [7] | [8]

C[C@@H]1CN([C@@H](C)CO)C(=O)c2cc(NS(=O)(=O)c3ccc(F)cc3)ccc2O[C@@H]1CN(C)Cc1ccc(C(F)(F)F)cc1
inactive: [1] | [2] | [3] | [4] | [5] | [6] -27.7% | [7] | [8]

CC(C)CC#Cc1ccc2c(c1)O[C@@H](CN(C)S(=O)(=O)c1ccc(F)cc1)[C@H](C)CN([C@@H](C)CO)S2(=O)=O
inactive: [1] | [2] | [3] | [4] | [5] | [6] 21.6% [at 4.2 µM, active compounds read low] | [7] | [8]

C[C@@H]1CN([C@H](C)CO)C(=O)c2cc(NS(=O)(=O)c3ccccc3)ccc2O[C@@H](C)CCCCO[C@H]1CN(C)Cc1ccc(Cl)c(Cl)c1
inactive: [1] | [2] | [3] | [4] | [5] | [6] 22% [at 0.5 µM, active compounds read low] | [7] | [8]

C[C@@H]1CN([C@H](C)CO)C(=O)c2c(c3ccccc3n2C)-c2ccccc2CO[C@@H]1CN(C)S(=O)(=O)c1ccc(C(F)(F)F)cc1
inactive: [1] | [2] | [3] | [4] | [5] | [6] -18.1% [at 16 µM, active compounds read low] | [7] | [8]

C[C@H](O)C#Cc1ccc2c(c1)O[C@@H](CN(C)Cc1ccc(-c3ccccc3)cc1)[C@@H](C)CN([C@@H](C)CO)S2(=O)=O
inactive: [1] | [2] | [3] | [4] | [5] | [6] -22.5% | [7] | [8]

C[C@@H]1CN([C@@H](C)CO)C(=O)c2cc(NC(=O)Nc3ccc(C(F)(F)F)cc3)ccc2O[C@@H](C)CCCCO[C@@H]1CN(C)Cc1ccccc1
inactive: [1] | [2] | [3] | [4] | [5] | [6] -20.5% [at 16 µM, active compounds read low] | [7] | [8]

Cc1ccc(S(=O)(=O)Nc2ccc3c(c2)C(=O)N([C@@H](C)CO)C[C@H](C)[C@H](CN(C)Cc2ccc(C(F)(F)F)cc2)OCCCC[C@@H](C)O3)cc1
inactive: [1] | [2] | [3] | [4] | [5] | [6] 9.21% | [7] | [8]

C[C@@H]1CCCCO[C@H](CN(C)Cc2ccc3c(c2)OCO3)[C@@H](C)CN([C@@H](C)CO)C(=O)c2cc(NS(=O)(=O)c3ccc(Cl)cc3)ccc2O1
inactive: [1] | [2] | [3] | [4] | [5] | [6] -40.7% [at 16 µM, active compounds read low] | [7] | [8]

C[C@H]1CN([C@@H](C)CO)S(=O)(=O)c2ccc(-c3ccc(C#N)cc3)cc2O[C@@H]1CN(C)Cc1cccc(F)c1
inactive: [1] | [2] | [3] | [4] | [5] | [6] -11.6% [at 16 µM, active compounds read low] | [7] | [8]

COc1ccc(S(=O)(=O)N(C)C[C@H]2OCCCC[C@@H](C)Oc3ccc(NS(=O)(=O)c4c(C)noc4C)cc3C(=O)N([C@H](C)CO)C[C@H]2C)cc1
inactive: [1] | [2] | [3] | [4] | [5] | [6] -13.5% | [7] | [8]

C[C@H]1CN([C@@H](C)CO)C(=O)c2cc(NS(=O)(=O)c3ccc(Cl)cc3)ccc2O[C@H]1CN(C)Cc1ccc(Cl)c(Cl)c1
inactive: [1] | [2] | [3] | [4] | [5] | [6] -29.6% | [7] | [8]

O=C(C[C@@H]1CC[C@H]2[C@@H](COC[C@@H](O)CN2Cc2cccc(C(F)(F)F)c2)O1)NCc1ccc(F)cc1
inactive: [1] | [2] | [3] | [4] | [5] | [6] 13.4% [at 2.1 µM, active compounds read low] | [7] | [8]

N#Cc1cccc(-c2ccc3c(c2)[C@@H]2[C@@H](CCN2C(=O)C2CCCCC2)[C@@H](CO)N3)c1
inactive: [1] | [2] | [3] | [4] | [5] | [6] 11.5% [at 16 µM, active compounds read low] | [7] | [8]

C[C@@H]1CN([C@@H](C)CO)C(=O)Cc2cc(NC(=O)Nc3ccc(C(F)(F)F)cc3)ccc2O[C@H]1CN(C)Cc1ccc(Oc2ccccc2)cc1
inactive: [1] | [2] | [3] | [4] | [5] | [6] -19.5% | [7] | [8]

COc1cccc(S(=O)(=O)N(C)C[C@@H]2OCc3ccccc3-c3c(n(C)c4ccccc34)C(=O)N([C@@H](C)CO)C[C@@H]2C)c1
inactive: [1] | [2] | [3] | [4] | [5] | [6] 23.2% [at 2.1 µM, active compounds read low] | [7] | [8]

C[C@@H]1CN([C@H](C)CO)C(=O)c2cc(NS(=O)(=O)c3cccs3)ccc2O[C@@H](C)CCCCO[C@H]1CN(C)Cc1ccc(C(F)(F)F)cc1
inactive: [1] | [2] | [3] | [4] | [5] | [6] -10.6% [at 16 µM, active compounds read low] | [7] | [8]

COc1ccc(NC(=O)Nc2ccc3c(c2)C(=O)N([C@@H](C)CO)C[C@@H](C)[C@@H](CN(C)Cc2ccc(Cl)c(Cl)c2)OCCCC[C@@H](C)O3)cc1
inactive: [1] | [2] | [3] | [4] | [5] | [6] -14.2% | [7] | [8]

C[C@H](CO)N1C[C@H](C)[C@H](CN(C)C(=O)c2ccccc2)OCCCC[C@H](C)Oc2ccc(NC(=O)Nc3ccc(C(F)(F)F)cc3)cc2C1=O
inactive: [1] | [2] | [3] | [4] | [5] | [6] 16.6% [at 0.5 µM, active compounds read low] | [7] | [8]

COc1ccc(CN2[C@H](CO)[C@H]3c4ccccc4NC[C@H]32)cc1
inactive: [1] | [2] | [3] | [4] | [5] | [6] 26.6% [at 0.5 µM, active compounds read low] | [7] | [8]

CS(=O)(=O)N1C[C@@H]2N[C@H](C1)[C@@H]2c1ccc(-c2ccccc2)cc1
inactive: [1] | [2] | [3] | [4] | [5] | [6] 15.8% [at 1 µM, active compounds read low] | [7] | [8]

Cc1cccc(-c2ccc([C@H]3[C@@H](CO)N4CCCCN(S(=O)(=O)c5cccc(C)c5)C[C@@H]34)cc2)c1
inactive: [1] | [2] | [3] | [4] | [5] | [6] -13.6% | [7] | [8]
